# Assay results published in PMC4336329 (PLoS ONE, 2015).
# In all, about 310,000 compounds went through this assay and about 2,200 (0.71%) showed an effect of 50% or more. The effect is printed as a negative number. This excerpt belongs to a sample that is enriched for strong results.
# Target: human ether-à-go-go-related gene (hERG) potassium channel (human, UniProt Q12809)
# Assay: primary screen, population patch clamp on CHO cells stably expressing hERG; higher = less effect of the substance
# Sequence of human ether-à-go-go-related gene (hERG) potassium channel (Q12809 whole entry, looked up): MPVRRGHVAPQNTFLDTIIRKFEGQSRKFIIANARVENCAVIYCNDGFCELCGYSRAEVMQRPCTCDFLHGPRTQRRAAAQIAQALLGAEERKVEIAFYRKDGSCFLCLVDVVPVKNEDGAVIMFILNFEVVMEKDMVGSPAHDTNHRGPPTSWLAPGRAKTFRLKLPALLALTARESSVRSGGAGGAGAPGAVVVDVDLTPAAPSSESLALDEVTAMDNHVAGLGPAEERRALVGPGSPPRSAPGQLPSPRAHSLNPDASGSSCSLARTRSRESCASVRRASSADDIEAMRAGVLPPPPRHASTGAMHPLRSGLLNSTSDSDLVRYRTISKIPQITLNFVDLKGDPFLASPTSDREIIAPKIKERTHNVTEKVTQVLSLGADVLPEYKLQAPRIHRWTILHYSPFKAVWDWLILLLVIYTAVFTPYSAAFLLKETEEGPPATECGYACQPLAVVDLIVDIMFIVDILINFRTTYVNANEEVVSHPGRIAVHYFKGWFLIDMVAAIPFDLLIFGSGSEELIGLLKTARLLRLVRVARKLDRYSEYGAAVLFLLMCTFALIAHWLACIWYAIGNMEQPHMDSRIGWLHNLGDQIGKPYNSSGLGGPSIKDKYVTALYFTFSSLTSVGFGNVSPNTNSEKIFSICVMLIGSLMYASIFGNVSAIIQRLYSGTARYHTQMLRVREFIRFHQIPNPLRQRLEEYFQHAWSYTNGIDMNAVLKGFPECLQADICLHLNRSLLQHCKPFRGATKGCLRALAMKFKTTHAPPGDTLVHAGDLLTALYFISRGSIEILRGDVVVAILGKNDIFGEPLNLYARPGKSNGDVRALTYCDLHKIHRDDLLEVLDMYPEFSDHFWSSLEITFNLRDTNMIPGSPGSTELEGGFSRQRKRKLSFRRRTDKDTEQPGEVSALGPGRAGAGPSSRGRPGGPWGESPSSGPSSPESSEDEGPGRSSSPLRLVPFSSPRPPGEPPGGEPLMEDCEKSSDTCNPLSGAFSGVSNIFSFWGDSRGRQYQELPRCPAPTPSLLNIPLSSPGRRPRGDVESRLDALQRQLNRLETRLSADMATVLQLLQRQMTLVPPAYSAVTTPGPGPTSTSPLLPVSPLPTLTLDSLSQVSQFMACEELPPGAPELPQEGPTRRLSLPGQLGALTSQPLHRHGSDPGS
row,Structure (SMILES),"hERG current change (%, negative = inhibition) at 1uM"
1,CCn1cnc2cc(NCc3nc4ccccc4n3Cc3ccccc3)ccc21,-15.2%
2,CC(=O)Nc1ccc(N(C(=O)c2ccccn2)C(C(=O)NC2CCCCC2)c2ccc(F)cc2)cc1 (stereo not shown),12.2%
3,N#C/C(=C\c1c(Cl)cccc1Cl)c1nc2ccccc2o1,2.68%
4,O=C(NCc1ccco1)c1n[nH]c(=O)c2ccccc12,11.8%
5,COc1cccc(C(=O)NC2CCCN(C3Cc4ccccc4C3)C2)c1OC (stereo not shown),0.941%
6,CC(=O)N(C(C)=O)S(=O)(=O)c1ccc(N=NN2CCCCC2)cc1,11.6%
7,CCOC(=O)C1=C(c2ccccc2)Nc2ncnn2C1c1cccc(OC)c1OC (stereo not shown),21.4%
8,CN1CCN(CCCC(=O)c2ccc(F)cc2)CC1.Cl,-1.2%
9,O=C(CCc1nnc2n(CCc3ccccc3)c(=O)c3ccccc3n12)NCCCN1CCCCC1,-9.25%
10,COc1ccc(CCC(C)NCc2cccc(Br)c2)cc1 (stereo not shown),-32.1%
11,Cc1cccc(N(CC(O)CN2CCOCC2)S(=O)(=O)c2ccccc2)c1 (stereo not shown),11.2%
12,[O-]/C(=C(\C(=S)NCc1ccccc1)[n+]1ccccc1)c1ccc(Cl)s1,0.527%
13,COc1cc2c(cc1OC)C(COc1cc(C)cc(C)c1)N(C(C)=O)CC2 (stereo not shown),2.4%
14,CCOCCCNc1nc(C(F)(F)F)nc2c1nnn2Cc1ccccc1Cl,15.9%
15,Cl.Clc1cccc(CN2C3=NCCCN3c3ccccc32)c1,-46.2%
16,Nc1nc(CN2CCN(Cc3ccc4c(c3)OCO4)CC2)nc(Nc2ccccc2)n1,-77.4%
17,O=C(Nc1ccccc1C(=O)N1CCCCCC1)c1ccccc1Cl,13.6%
18,CC(OC(=O)c1ccccc1NCCO)C(=O)Nc1ccc(S(=O)(=O)N2CCOCC2)cc1 (stereo not shown),11.6%
19,CCN1/C(=C/c2ccc3cc(C)ccc3[n+]2CC)Sc2ccc3sccc3c21.[I-],10.9%
20,CCc1ccccc1NC(=O)Nc1c(C)n(C)n(-c2ccccc2)c1=O,-14.2%
21,Cn1c(=O)c2c(ncn2CC(=O)N2CCN(c3ccc(F)cc3)CC2)n(C)c1=O,-0.183%
22,COc1ccc(CCNC(=O)Cn2c([N+](=O)[O-])cnc2C)cc1OC,8.24%
23,Cc1ccccc1N1C(=O)C(Oc2ccc(Cl)cc2)C1CNCCCOC(C)C (stereo not shown),-3.82%
24,Cc1ccc(CCNC(=O)C2CCCN(S(=O)(=O)N3CC(C)CC(C)C3)C2)cc1 (stereo not shown),16.3%

row,Structure (SMILES),"hERG current change (%, negative = inhibition) at 1uM"
1,Nc1cccc2c1C(=O)N(C(=O)c1ccc(Cl)c(S(=O)(=O)N3CCCCCC3)c1)C2=O,13.1%
2,C=CCNc1nc(N2CCCC2)nc2ccccc12,-66%
3,COc1ccccc1C(=O)N/C(=C\c1ccc(Br)cc1)C(=O)NCCCO,-0.677%
4,O=C(NCCN1CCOCC1)/C(=C/c1ccc(F)cc1)NC(=O)c1ccccc1,-58.4%
5,CCC[C@H](CN[C@@H](CNC)[C@H](C)CC)NCCc1cc(C(F)(F)F)cc(C(F)(F)F)c1,0.0872%
6,COc1ccc(N2CCN(CCOc3ccc4c(C)cc(=O)oc4c3)CC2)cc1,-37.8%
7,Cc1cc(C)cc(NC(=O)CCNS(=O)(=O)c2ccc3c(c2)oc(=O)n3C)c1,9.33%
8,C/C=C(\C)CN1CCC(Oc2cc(C(=O)NC3CC3)ccc2OC)CC1,-59.9%
9,CNCCOc1nc(N2CCOCC2)nc(C)c1[N+](=O)[O-],10.1%
10,CCN1CCCC1Cn1cnc2c([nH]c3ccc(Cl)cc32)c1=O (stereo not shown),-69.4%
11,Cn1c(SCC(=O)NC2CCS(=O)(=O)C2)nnc1-c1ccco1 (stereo not shown),10.3%
12,CC(=O)N1CCN(c2ccc([N+](=O)[O-])c(-n3nc(C)cc3C)c2)CC1,-9.97%
13,Cc1cc(C(=O)N2CCN(c3ccc([N+](=O)[O-])cc3)CC2)no1,-36%
14,C/C=C/c1ccc(OC(C)=O)c(OC)c1,8.76%
15,CN1CCc2c(sc3c2c(NCc2ccco2)nc2nnnn23)C1,-72.8%
16,Cc1ccc(CN2CCC(c3cc(-c4cccs4)n[nH]3)CC2)cc1,-85.6%
17,CCCCn1c(N)c(N(CC)C(=O)c2ccc(C#N)cc2)c(=O)[nH]c1=O,14.4%
18,CCn1c(SCC(=O)Nc2nc(C)c(C)s2)nnc1-c1cccs1,-62.5%
19,Cc1ccc(NC(=O)CSc2sc3c(O)cc(=O)[nH]c3c2C#N)cc1C,0.874%
20,Cc1ccc(C(=O)NCCNS(=O)(=O)c2ccccc2)cc1,-1.17%
21,O=C(Nc1ccccc1N1CCN(C(=O)c2ccccc2)CC1)c1cccc(Cl)c1,-12.6%
22,CC(C)C(Sc1nc(-c2ccccc2)cc(-c2ccccc2)c1C#N)C(=O)O (stereo not shown),9.23%
23,Cc1cc(C(C)(C)C)ccc1OCCN(C)C,-15.1%
24,CCN1/C(=C/C(C)=C/c2sc3ccccc3[n+]2CC)Sc2ccccc21.[I-],10.6%

row,Structure (SMILES),"hERG current change (%, negative = inhibition) at 1uM"
1,COc1cc(SC)ccc1C(=O)OCC(=O)NC1CCCC1,9.49%
2,CN(CC(=O)Nc1ccccc1Br)C(=O)c1sccc1-c1ccccc1,-0.469%
3,Cc1cccc(N2CCN(C(=O)c3ccc4nc(N5CCCCC5)sc4c3)CC2)c1C,8.76%
4,COc1ccccc1/C=C/C(=O)NCC(=O)N/N=C(\CCC(=O)O)c1ccccc1,-2.9%
5,CN(Cc1ccccn1)C(=O)C1CCC(=O)N(Cc2cccc(F)c2)C1 (stereo not shown),8.55%
6,O=C1C=C(NCc2ccc(Cl)cc2)CC(c2ccco2)C1 (stereo not shown),-91.3%
7,Cc1nc2ccccc2cc1C(=O)Nc1ccccc1Cl,3.5%
8,C/C=C/c1ccc(OCCCNC)c(OC)c1.O=C(O)C(=O)O,-10.9%
9,Cc1ccc(N(CC(O)CN2CCOCC2)S(=O)(=O)c2ccc3ccccc3c2)cc1 (stereo not shown),-55.6%
10,COC(=O)c1cc2sc(Cl)cc2n1CC(=O)Nc1ccc(OC)c(OC)c1OC,-58.5%
11,N#Cc1cccc(Nc2c3c(nc4ccccc24)CCC3)c1,-18%
12,Cc1cc(=O)[nH]c(N/N=C/c2cccc([N+](=O)[O-])c2)n1,9.49%
13,CCOc1ccc(NS(=O)(=O)c2ccc3ncsc3c2)cc1,12.1%
14,Cc1ccc(Nc2c3c(nc4ccccc24)CCC3)cc1.Cl,-57.7%
15,CCCn1nc2ccccc2c1P(=O)(N1CCOCC1)N1CCOCC1,-0.888%
16,COc1cc(/C=N/NC(=S)NCC2CCCO2)cc(OC)c1OC (stereo not shown),0.431%
17,COc1ccc(CN2CCC(Oc3ccc(C(=O)NCc4ccccn4)cc3)CC2)c(F)c1,7.46%
18,O=[N+]([O-])c1ccc(N2CCOCC2)c2cccnc12,-7.04%
19,CCN(c1ccccc1)S(=O)(=O)c1cccc(C(=O)NCC2(N(C)C)CCCCC2)c1,-11%
20,CCN(CC)CCNC(=O)c1[nH]c2ccc(OCc3ccccc3)cc2c1C,-61.3%
21,Cc1ccccc1NC(=O)CCCN1C(=O)C2CC=CCC2C1=O (stereo not shown),14.5%
22,COc1ccc(C(=O)NC2CC2)cc1OC1CCN(Cc2ccc(Cl)cc2)CC1,-86.8%
23,O=C(Nc1ccccc1)C1CCN(C(=O)c2ccc([N+](=O)[O-])cc2)CC1,-67%
24,O=C(CN1CCCCC1)Nc1ccccc1-c1ccccc1,14.4%

row,Structure (SMILES),"hERG current change (%, negative = inhibition) at 1uM"
1,O=C(CN1CCN(CC(=O)Nc2ccc(Cl)cc2)CC1)Nc1ccc(F)cc1,-86.9%
2,O=C(Nc1ncn[nH]1)c1ccc([N+](=O)[O-])cc1[N+](=O)[O-],18.3%
3,Cc1nc(NCCC(C)C)c2nnn(Cc3ccccc3)c2n1,11.3%
4,CCN(CC)CCNC(=O)c1ccc(Cl)c(S(=O)(=O)N2CCCCCC2)c1.Cl,-52.2%
5,CCN(CC1CCCN(CCc2cccc(F)c2)C1)C(=O)c1ccc(CSC)o1 (stereo not shown),-52%
6,CCCCNC(=O)CCCn1c(=S)[nH]c2cc3c(cc2c1=O)OCO3,19.2%
7,COC(=O)Cc1ccc(NC(=S)N2CCN(C(=O)C3CCCO3)CC2)cc1 (stereo not shown),5.7%
8,COc1ccc(C(=O)NC2CC2)cc1OC1CCN(Cc2ccc(F)cc2Cl)CC1,-62%
9,Cc1ccc(C(=O)N2CCN(c3ccc([N+](=O)[O-])cc3)CC2)o1,-79%
10,CC1CCN(S(=O)(=O)c2ccc3c(c2)n(C)c(=O)n3C)CC1,0.216%
11,Cc1ccc2c(c1)nnn2C1CCN(CC(=O)Nc2ccc(F)cc2)CC1,-20.7%
12,O=C(c1ccccc1)c1ccc2c(c1)OCCOCCOCCO2,8.88%
13,O=C(CC1CCCC1)Nc1nnc(C2CC2)s1,11.5%
14,COc1ccc(C(=O)NCCN2CCN(C(=O)c3ccc(OC)cc3)CC2)cc1,-22.1%
15,COCCNC(=O)c1cc2c(=O)n3cccc(C)c3nc2n1C,22.6%
16,c1ccc(Nc2nn[nH]n2)cc1,10.1%
17,Cc1cc(OC(C)C(=O)NCCCn2ccnc2)c2c(C)c(C)c(=O)oc2c1 (stereo not shown),-51.6%
18,O=C(CP(=O)(c1ccccc1)c1ccccc1)N1CCCCC1,6.28%
19,CC(=O)N1CCN(CC(=O)Nc2cc([N+](=O)[O-])ccc2Cl)CC1,1.54%
20,Cc1ccc2cc(CNCCc3ccccc3C)c(=O)[nH]c2c1,-42.9%
21,CC(C)Oc1cccc(C(=O)C2CCCN(Cc3cccn3-c3ccccn3)C2)c1 (stereo not shown),-81.7%
22,CCCCn1c(=N)n(CC(O)COc2cccc(C)c2)c2ccccc21.Cl (stereo not shown),-59.8%
